Values without a mark were called inactive.
How the values were obtained:
Assay in all cases: log2 ratio of Biotin-Ahx-Ub-VS probe labelling (fragment/DMSO); higher = less target engagement (more negative = stronger competition), active = hit call of the paper (q ≤ 0.05, log2 ratio ≤ -1)
Conditions in all cases: compound concentration: 200 uM; treatment time: 3 h
OTUD6B = biological target: T1, OTUD6B (UniProt Q8N6M0)
T1 sequence (whole entry): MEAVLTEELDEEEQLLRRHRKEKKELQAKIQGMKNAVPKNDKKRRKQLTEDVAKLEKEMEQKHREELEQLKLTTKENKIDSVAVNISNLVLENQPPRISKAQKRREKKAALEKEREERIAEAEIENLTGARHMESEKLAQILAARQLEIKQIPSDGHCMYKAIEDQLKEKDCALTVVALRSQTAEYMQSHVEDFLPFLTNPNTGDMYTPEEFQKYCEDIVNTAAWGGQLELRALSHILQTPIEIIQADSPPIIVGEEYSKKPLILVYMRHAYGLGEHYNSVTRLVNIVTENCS
Summary of the method: (§1)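 Labelling with Biotin-Ahx-Ub-VS (0.5 µM final, 1 h) followed a 3 h triplicate treatment of HEK293T lysate (495 µg per sample, Tris/CHAPS/IGEPAL buffer with protease inhibitors) with fragment at 200 µM or vehicle. Labelled DUBs were NeutrAvidin-enriched, digested with LysC and trypsin, and run by diaPASEF LC-MS/MS. The values, average log2 fragment/vehicle ratios by unpaired t-test, come from global-median-normalised Spectronaut label-free quantities. Proteins with ≥2 unique peptides were used.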

OTUD7B = biological target: T2, OTUD7B (UniProt Q6GQQ9)
T2 sequence (whole entry): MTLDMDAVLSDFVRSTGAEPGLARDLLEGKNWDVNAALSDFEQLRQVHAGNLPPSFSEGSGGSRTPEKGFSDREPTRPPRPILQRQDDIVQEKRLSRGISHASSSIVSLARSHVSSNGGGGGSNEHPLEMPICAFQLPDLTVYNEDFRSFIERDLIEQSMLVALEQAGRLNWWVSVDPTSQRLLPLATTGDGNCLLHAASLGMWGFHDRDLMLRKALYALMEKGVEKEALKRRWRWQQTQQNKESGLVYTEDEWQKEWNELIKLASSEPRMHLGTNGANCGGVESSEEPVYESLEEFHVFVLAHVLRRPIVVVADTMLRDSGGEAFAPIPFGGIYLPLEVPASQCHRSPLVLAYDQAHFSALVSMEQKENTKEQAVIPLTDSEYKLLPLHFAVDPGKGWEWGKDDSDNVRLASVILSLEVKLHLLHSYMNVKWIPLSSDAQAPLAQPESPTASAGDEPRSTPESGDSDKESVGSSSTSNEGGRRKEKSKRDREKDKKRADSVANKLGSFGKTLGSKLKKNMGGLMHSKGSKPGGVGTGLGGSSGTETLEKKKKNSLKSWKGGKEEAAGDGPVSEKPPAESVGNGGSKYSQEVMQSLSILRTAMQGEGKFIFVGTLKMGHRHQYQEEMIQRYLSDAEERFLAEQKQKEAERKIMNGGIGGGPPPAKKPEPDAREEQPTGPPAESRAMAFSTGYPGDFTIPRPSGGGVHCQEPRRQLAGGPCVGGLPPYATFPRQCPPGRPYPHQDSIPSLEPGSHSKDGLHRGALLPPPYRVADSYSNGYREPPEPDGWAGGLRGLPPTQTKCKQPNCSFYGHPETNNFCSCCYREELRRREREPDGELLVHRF
Summary of the method: as §1

PRPF8 = PRPF8 (UniProt Q6P2Q9)
Summary of the method: as §1

PSMD7 = biological target: T3, PSMD7 (UniProt P51665)
T3 sequence (whole entry): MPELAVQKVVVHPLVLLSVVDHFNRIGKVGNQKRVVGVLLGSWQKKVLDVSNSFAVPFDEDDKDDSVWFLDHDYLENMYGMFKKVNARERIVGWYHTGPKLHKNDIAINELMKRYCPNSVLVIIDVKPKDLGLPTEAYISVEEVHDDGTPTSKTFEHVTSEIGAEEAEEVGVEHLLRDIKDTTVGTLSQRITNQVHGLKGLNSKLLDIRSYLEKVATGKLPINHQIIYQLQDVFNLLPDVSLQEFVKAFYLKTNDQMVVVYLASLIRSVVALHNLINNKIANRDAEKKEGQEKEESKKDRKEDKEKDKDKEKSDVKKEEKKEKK
Summary of the method: as §1

UCHL1 = UCHL1 (UniProt P09936)
Summary of the method: as §1

UCHL3 = biological target: T4, UCHL3 (UniProt P15374)
T4 sequence (whole entry): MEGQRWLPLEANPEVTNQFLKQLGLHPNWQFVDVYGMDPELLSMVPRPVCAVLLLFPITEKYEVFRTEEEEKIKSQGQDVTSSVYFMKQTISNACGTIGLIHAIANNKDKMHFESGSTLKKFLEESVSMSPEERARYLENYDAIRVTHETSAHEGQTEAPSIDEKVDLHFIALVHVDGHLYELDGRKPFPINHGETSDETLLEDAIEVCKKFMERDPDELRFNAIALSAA
Summary of the method: as §1

UCHL5 = biological target: T5, UCHL5 (UniProt Q9Y5K5)
T5 sequence (whole entry): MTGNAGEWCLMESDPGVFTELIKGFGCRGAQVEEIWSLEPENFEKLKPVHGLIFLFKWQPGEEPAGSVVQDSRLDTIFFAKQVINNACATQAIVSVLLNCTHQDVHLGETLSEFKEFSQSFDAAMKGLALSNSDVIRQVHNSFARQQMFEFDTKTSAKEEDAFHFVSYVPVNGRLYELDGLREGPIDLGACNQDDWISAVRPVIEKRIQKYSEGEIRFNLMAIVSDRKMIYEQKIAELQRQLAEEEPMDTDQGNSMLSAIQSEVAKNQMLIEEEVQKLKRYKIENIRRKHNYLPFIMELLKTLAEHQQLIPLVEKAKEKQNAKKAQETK
Summary of the method: as §1

USP10 = USP10 (UniProt Q14694)
Summary of the method: as §1

USP15 = biological target: T6, USP15 (UniProt Q9Y4E8)
T6 sequence (whole entry): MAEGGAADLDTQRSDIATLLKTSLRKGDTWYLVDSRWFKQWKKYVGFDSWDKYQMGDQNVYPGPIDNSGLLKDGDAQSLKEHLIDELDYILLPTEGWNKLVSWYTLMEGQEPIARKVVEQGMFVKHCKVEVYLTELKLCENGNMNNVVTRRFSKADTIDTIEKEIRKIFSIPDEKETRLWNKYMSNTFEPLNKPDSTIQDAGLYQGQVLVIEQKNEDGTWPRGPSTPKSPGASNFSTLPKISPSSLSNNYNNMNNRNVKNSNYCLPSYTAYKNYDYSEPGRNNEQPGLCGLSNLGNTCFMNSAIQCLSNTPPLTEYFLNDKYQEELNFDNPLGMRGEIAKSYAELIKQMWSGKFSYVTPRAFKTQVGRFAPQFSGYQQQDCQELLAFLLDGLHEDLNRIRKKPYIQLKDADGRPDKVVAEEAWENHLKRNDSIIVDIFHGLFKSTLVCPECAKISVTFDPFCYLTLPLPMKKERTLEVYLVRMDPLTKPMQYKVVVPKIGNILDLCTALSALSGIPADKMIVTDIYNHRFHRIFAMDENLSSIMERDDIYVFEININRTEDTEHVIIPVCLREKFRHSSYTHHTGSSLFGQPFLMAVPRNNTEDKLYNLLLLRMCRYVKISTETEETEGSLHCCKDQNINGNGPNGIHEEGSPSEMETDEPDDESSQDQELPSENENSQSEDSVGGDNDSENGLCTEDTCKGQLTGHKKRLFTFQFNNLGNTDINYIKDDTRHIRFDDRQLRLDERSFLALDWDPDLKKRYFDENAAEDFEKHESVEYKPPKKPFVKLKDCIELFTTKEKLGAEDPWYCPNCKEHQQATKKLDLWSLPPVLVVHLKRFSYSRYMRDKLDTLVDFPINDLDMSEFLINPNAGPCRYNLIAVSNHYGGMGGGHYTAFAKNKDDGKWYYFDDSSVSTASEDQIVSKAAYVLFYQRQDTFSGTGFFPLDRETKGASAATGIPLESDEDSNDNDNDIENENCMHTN
Summary of the method: as §1

USP16 = USP16 (UniProt Q9Y5T5)
Summary of the method: as §1

USP16, sequence (Q9Y5T5 whole entry, looked up): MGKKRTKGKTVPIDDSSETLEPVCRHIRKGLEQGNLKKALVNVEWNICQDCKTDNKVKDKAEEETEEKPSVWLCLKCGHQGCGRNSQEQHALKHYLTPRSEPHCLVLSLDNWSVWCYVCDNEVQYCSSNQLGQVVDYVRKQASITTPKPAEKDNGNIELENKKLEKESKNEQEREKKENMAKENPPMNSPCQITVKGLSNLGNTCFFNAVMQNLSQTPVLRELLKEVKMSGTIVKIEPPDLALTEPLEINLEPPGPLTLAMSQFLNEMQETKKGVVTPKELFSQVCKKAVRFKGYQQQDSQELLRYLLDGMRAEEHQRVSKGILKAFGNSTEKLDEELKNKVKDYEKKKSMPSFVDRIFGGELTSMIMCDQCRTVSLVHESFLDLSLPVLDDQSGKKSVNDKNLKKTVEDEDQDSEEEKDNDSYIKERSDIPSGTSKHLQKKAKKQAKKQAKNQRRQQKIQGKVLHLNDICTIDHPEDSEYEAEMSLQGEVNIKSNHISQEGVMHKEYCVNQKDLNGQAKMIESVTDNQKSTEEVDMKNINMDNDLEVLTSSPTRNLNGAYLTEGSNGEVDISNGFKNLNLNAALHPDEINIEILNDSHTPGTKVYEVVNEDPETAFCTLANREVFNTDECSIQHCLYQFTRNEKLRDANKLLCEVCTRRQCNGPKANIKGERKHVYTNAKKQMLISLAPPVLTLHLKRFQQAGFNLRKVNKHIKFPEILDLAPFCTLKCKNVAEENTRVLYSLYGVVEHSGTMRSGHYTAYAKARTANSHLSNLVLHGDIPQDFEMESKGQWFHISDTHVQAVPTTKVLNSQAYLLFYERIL
UCHL1, sequence (P09936 whole entry, looked up): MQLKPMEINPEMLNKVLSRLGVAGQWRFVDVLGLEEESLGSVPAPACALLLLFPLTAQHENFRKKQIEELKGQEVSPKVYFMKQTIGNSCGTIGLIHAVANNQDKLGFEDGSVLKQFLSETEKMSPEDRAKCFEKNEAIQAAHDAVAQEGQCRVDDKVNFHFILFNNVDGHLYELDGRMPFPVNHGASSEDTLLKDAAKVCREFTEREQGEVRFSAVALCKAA
USP10, sequence (Q14694 whole entry): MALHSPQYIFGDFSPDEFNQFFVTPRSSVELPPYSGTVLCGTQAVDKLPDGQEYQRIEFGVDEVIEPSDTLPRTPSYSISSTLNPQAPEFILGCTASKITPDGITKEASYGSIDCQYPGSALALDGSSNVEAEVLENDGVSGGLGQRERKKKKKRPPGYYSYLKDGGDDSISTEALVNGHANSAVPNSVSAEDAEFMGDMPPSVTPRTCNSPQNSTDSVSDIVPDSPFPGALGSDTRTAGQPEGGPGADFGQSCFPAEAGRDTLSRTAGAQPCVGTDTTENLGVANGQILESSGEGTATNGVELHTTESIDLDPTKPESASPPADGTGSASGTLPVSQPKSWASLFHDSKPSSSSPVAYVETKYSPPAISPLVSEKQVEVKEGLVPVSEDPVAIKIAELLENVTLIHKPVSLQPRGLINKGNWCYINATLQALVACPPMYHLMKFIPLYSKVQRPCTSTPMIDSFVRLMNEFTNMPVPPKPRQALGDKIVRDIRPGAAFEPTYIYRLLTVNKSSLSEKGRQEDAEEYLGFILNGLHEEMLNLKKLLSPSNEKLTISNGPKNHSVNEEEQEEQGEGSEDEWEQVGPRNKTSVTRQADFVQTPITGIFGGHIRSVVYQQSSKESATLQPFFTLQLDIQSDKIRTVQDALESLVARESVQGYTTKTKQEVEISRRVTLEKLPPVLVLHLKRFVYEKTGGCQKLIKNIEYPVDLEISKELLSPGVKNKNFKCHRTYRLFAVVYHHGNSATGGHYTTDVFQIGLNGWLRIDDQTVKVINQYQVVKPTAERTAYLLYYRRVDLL

Compound	log2 ratio of Biotin-Ahx-Ub-VS probe labelling (OTUD6B)	log2 ratio of Biotin-Ahx-Ub-VS probe labelling (OTUD7B)	log2 ratio of Biotin-Ahx-Ub-VS probe labelling (PRPF8)	log2 ratio of Biotin-Ahx-Ub-VS probe labelling (PSMD7)	log2 ratio of Biotin-Ahx-Ub-VS probe labelling (UCHL1)	log2 ratio of Biotin-Ahx-Ub-VS probe labelling (UCHL3)	log2 ratio of Biotin-Ahx-Ub-VS probe labelling (UCHL5)	log2 ratio of Biotin-Ahx-Ub-VS probe labelling (USP10)	log2 ratio of Biotin-Ahx-Ub-VS probe labelling (USP15)	log2 ratio of Biotin-Ahx-Ub-VS probe labelling (USP16)
O=C(CCl)N1CCOC2(CCC2)CC1	-0.0124	-0.961	-0.071	-0.283	-1.35 (active)	0.146	-0.0451	-0.118	-0.447	0.117
CC(NC(=O)CCl)c1ccc2[nH]ncc2c1 (stereo not given)	-0.241	-1.52 (active)	-0.0557	-0.245	-1.1 (active)	0.289	-0.328	-0.179	-0.271	-0.601
COCC[C@@H](NC(=O)CCl)c1ccccc1	0.0947	-0.357	-0.103	-0.216	-1.4 (active)	0.334	-0.0927	0.0397	-0.00696	-0.303
Cc1ccc(CC(CO)CNC(=O)CCl)cc1 (stereo not given)	-0.264	-1.12 (active)	-0.059	-0.169	-1.92 (active)	-0.121	-0.474	-0.0682	-0.199	0.217
Cc1ccc(N(CCC#N)C(=O)CCl)cc1C	-0.133	-1.99 (active)	0.0257	-0.41	-1.31 (active)	0.292	-0.157	-0.00551	-0.234	-0.0509
Cl.Cn1nc2c(c1CNC(=O)CCl)CCCC2	-0.361	-1.04 (active)	-0.184	-0.299	-1.7 (active)	0.314	-0.368	-0.24	-0.224	-0.4
O=C(CCl)Nc1cc(Cl)ccc1C(=O)O	0.133	-0.0733	-0.2	-0.0699	-1.38 (active)	0.231	-0.0926	-0.101	-0.15	-0.669
